Screening data: PubChem BioAssay, National Center for Advancing Translational Sciences (NCATS)
HT1080-NT tox: kills 2HG-producing HT-1080-NT fibrosarcoma cells | AID 686970 | HT-1080-NT fibrosarcoma viability, CellTiter-Glo ATP luminescence, 48 h | 1.6% of 360,000 active | Potency, µM (top dose mostly 46.1 µM), for the others: at the top dose activity, negative = less viability, actives largely listed as cytotoxic;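 also: NT is the 2HG producing partner of a matched IDH1 knockdown line; 0% = DMSO-treated cells and -100% = media-only wells without cells; nearly all actives have a fitted effect of over 55% in size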
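Read-out is CellTiter-Glo luminescence after 10 minutes at room temperature, following 48 hours' compound treatment of HT-1080-NT cells (750 cells/well, RPMI, 5% FBS, 37 degrees C).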
KB-3-1 tox: KB-3-1 parental cell cytotoxicity. AID 1347075. KB-3-1 viability, CellTiter-Glo ATP luminescence, 72 h. Potency, µM (titrated, usually from 46.1 µM), hits mostly cytotoxic. 1.4% of 400,000 active; also: nearly all actives have a fitted effect of over 60% in size
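KB-3-1 parental drug-naive adenocarcinoma cells in DMEM/10% FBS, incubated 72 h at 37 C with pin-transferred compounds across a concentration series. Viability by CellTiter-Glo luminescence; concentration-response curves fitted after normalization.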
HT1080 IDH1KD tx: kills HT-1080 cells with IDH1 knockdown. HT-1080 IDH1 knockdown viability, ATP luminescence, 48 h. Potency, µM (titrated, usually from 46.1 µM), for the others: top-dose activity, negative = toxicity, actives largely listed as cytotoxic. 2% of 360,000 active. AID 686971;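 also: 0% = DMSO wells and -100% = cell-free medium wells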
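Assay cells: HT-1080 with IDH1 knockdown, 750 per well, RPMI/5% FBS. Exposure: 48 h at 37 °C following 2 h pre-incubation. Read: CellTiter-Glo luminescence; fitted concentration-response, curve class assigned.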
KB-V1 cytotox: KB-V1 MDR subline cytotoxicity; KB-V1 MDR cells viability, CellTiter-Glo, 72 h; 3.4% of 400,000 active; Potency, µM (titrated, usually from 46.1 µM), usual class: cytotoxic; also: nearly all actives have a fitted effect of over 60% in size
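Cells of the MDR subline KB-V1 are plated, dosed with compound at multiple concentrations, and incubated 72 h at 37 degrees C; CellTiter-Glo is then added and luminescence read after 10 min.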
TDP1 cell CPT: growth inhibition of DT40 Tdp1-/-;hTDP1 cells with camptothecin (screen for TDP1 inhibitors). Potency, µM (titrated, usually from 46.2 µM), inactives show at the highest dose activity change, negative = growth inhibition, actives largely listed as inhibitors. AID 686979. chicken DT40 Tdp1-/-;hTDP1 cells + 20 nM CPT, ATP luminescence, 48 h. 12% of 420,000 active; also: nearly all actives have a fitted effect of over 55% in size
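Chicken DT40 Tdp1-/- cells complemented with human TDP1, 400 cells/well, exposed to compounds plus 20 nM camptothecin for at least 48 h at 37 C; viability read as ATP content by CellTiter-Glo luminescence.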
DT40 TDP1 no CPT: qHTS for Inhibitors of human tyrosyl-DNA phosphodiesterase 1 (TDP1): qHTS in cells in absence of CPT; DT40 Tdp1-/- hTDP1 cells, no CPT, ATP luminescence, 48 h; Potency, µM (titrated, usually from 46.2 µM), for inactives: at the highest dose activity change, negative = growth inhibition, usual class: inhibitors; 15% of 420,000 active; AID 686978, 2013; also: nearly all actives have a fitted effect of over 55% in size
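No-CPT arm: Tdp1-/-;hTDP1 DT40 cells (400/well) plus compounds, incubated ≥48 hr at 37 °C. Readout CellTiter-Glo luminescence.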
Active calls of the source: *; i = inactive; ? = inconclusive; nt = no result shown; [ ] = remark or other dose. Rows were chosen to be rich in hits. Some 19% of all compounds tested hit in one or more screens of this group. Calls follow the shape of the dose curve; as a rule, active = well fitted curve in the direction sought with a large enough effect; inconclusive = small, poorly fitted or top-dose-only effect, or another doubt; inactive = no such curve, though single readings can be large; an effect the other way counts as inactive or inconclusive. Unless noted, % is scaled to controls: 0 for no effect and ±100 for the full control effect; potency is read from the fitted curve at half-maximal effect.

SMILES	HT1080-NT tox	KB-3-1 tox	HT1080 IDH1KD tx	KB-V1 cytotox	TDP1 cell CPT	DT40 TDP1 no CPT
O=C(COC(=O)c1c[nH]c2ccccc12)Nc1ccc(F)cc1	-4%[9.24 µM]	i	-1%	i	-18%	-10%
NNc1nc2c(F)cccc2s1	-22%	?	3%	?	?	15µM*
Cc1nn(-c2ccccc2)c(N)c1C1(O)C(=O)N(C(C)C)c2ccccc21 (stereo unspecified)	5%	i	-4%	i	6.5µM*	8.2µM*
COc1ccc(NS(=O)(=O)c2ccc(-c3coc(C)n3)cc2)cc1	?	?	-6%	?	?	-25%
CN(C(=O)CSc1nc2ccccc2n1Cc1cccc(C(F)(F)F)c1)c1ccccc1	nt	i	nt	i	18µM*	16µM*
O=C(Nc1ccc(C(=O)N2CCOCC2)cc1)C1CC1	-1%	i	-2%	i	-13%	-7%
COc1ccc2cc(CNCc3ccccc3C(F)(F)F)c(N3CCCC(CO)C3)nc2c1 (stereo unspecified)	nt	nt	nt	nt	-12%[9.04 µM]	-29%
CCN1C(=O)c2ccccc2Sc2ccc(C(=O)NC(C)C)cc21	4%	i	9%	i	1%	0%
O=C(NCCCN1CCc2ccccc2C1)Nc1ccc(Cl)cc1	?	i	?	15µM*	16µM*	-27%
COCCCNC(=O)C[C@H]1C[C@H](C(=O)N(C(C)C)C(C)C)[C@@]2(C)c3[nH]c4ccc(Cl)cc4c3CCN2C1=O	-8%	i	1%	i	12µM*	8.2µM*
COc1ccc(S(=O)(=O)N2CCOCC2)cc1NC(=O)CN1C(=O)NC2(CCCC2)C1=O	-1%	i	1%	?	-6%	26%
O=C(CCC(=O)N(CC(=O)NC1CCCCC1)CC1CCCO1)Nc1nccs1 (stereo unspecified)	14%	i	13%	i	-23%	-14%
Cc1cccc(OCc2nnc(SCC(=O)NCCc3ccccc3)o2)c1	1%	i	2%	i	-1%	-8%
NC(=O)c1cc(C(=O)c2ccccc2Cl)c[nH]1	0%	i	9%	i	-3%	-16%
CC1(C)Cc2c(C#N)c(SCC(=O)c3ccccc3)nc(N3CCOCC3)c2CO1	5%	?	-10%	i	-81%	-83%
COC(=O)c1cc(NC(=O)c2cc3sccc3n2Cc2ccc(Cl)cc2)cc(C(=O)OC)c1	nt	i	nt	i	?	?
CC(C)(C)SCCNC(=O)CN(c1ccc(F)c(Cl)c1)S(C)(=O)=O	-1%	i	-11%	18µM*	-6%	-11%
CN1CCN(c2ccc(CNC(=O)C3(C)Cc4c(-c5ccc(C(N)=O)cc5)ccnc4O3)cc2)CC1 (stereo unspecified)	-14%	i	20%	i	-17%	-16%
O=C(NCc1ccccc1C(F)(F)F)c1cccc2c1C(=O)c1ccc(N3CCC(N4CCCCC4)CC3)cc1S2(=O)=O	-4%	i	-11%	?	2.3µM*	3.7µM*
O=[N+]([O-])c1ccc(NS(=O)(=O)N2CCOCC2)cc1	6%	i	1%	i	3%	-3%
CC1=C(C(=O)OC2CCCC2)C(c2ccc(Cl)cc2)CC(=O)N1 (stereo unspecified)	nt	i	nt	i	?	?
O=c1[nH]c(=S)n(-c2cccc(Cl)c2)c(O)c1/C=N/N1CCOCC1	-4%	i	-4%	i	-12%	1%
CC(C)C(=O)N(c1cc2sc(=O)oc2c2ccccc12)S(=O)(=O)c1cccs1	11µM*	i	?	?	18µM*	12µM*
COc1cc(C(=S)N2CCCC2)ccc1OS(=O)(=O)c1ccc(NC(C)=O)cc1	-4%	i	-11%	i	15µM*	?
COc1ccc(N(CC(=O)NCCSCc2ccco2)S(=O)(=O)c2ccccc2)cc1Cl	-2%	nt	1%	nt	15µM*	21µM*
SMILES	HT1080-NT tox	KB-3-1 tox	HT1080 IDH1KD tx	KB-V1 cytotox	TDP1 cell CPT	DT40 TDP1 no CPT
O=C(N/C(=C/c1ccco1)C(=O)N1CCCCCC1)c1cccs1	-7%	i	?	21µM*	-11%	4%
COC(=O)C1=C(N)Oc2cc(C)n(C)c(=O)c2C1c1ccc(Cl)cc1 (stereo unspecified)	0%	i	1%	?	?	15µM*
CCNC(=O)c1c(C)oc2ncn(C)c(=O)c12	nt	i	nt	i	-9%	-19%
Cn1c(=O)c2[nH]c(CCNC(=O)c3ccccc3)nc2n(C)c1=O	5%	i	16%	i	7%	0%
C[C@@H]1CCCCO[C@H](CN(C)C(=O)Cc2ccccc2)[C@H](C)CN([C@@H](C)CO)C(=O)c2cc(NC(=O)Nc3ccc(F)cc3)ccc2O1	-12%	i	-13%	i	23µM*	-23%
Cc1cc(=O)[nH]c(SCC(=O)N2CCN(C(c3ccccc3)c3ccccc3)CC2)n1	-2%	i	1%	i	18µM*	?
COc1cc(C)c(NC(C)C(=O)c2c(C)[nH]c3ccccc23)cc1OC (stereo unspecified)	nt	i	nt	i	?	?
O=[N+]([O-])c1ccc(OCCCCN2CCc3ccccc3C2)cc1	-13%	i	-19%	i	-13%	?
COC(=O)c1c(NC(=O)c2ccc(C)c(S(=O)(=O)Nc3ccccc3C)c2)sc2c1CCCC2	6%	i	10%	23µM*	?	?
O=C(O)C1CCC(Cn2c(SCc3cc(=O)n4ccccc4n3)nc3ccsc3c2=O)CC1 (stereo unspecified)	?	i	5%	i	-14%	?
C/C(CCc1ccc2c(c1)OCO2)=N\NC(=S)NC(C)C	-4%	i	1%	i	18µM*	16µM*
Cc1cccc(C(=O)N[C@H](C(=O)Nc2nc(C)cs2)C(C)C)c1	4%	i	10%	i	8.2µM*	7.3µM*
CC(=O)c1cccc(NC(=O)c2ccc(N(Cc3ccc(C)cc3)S(C)(=O)=O)cc2)c1	?	i	?	?	16µM*	?
C/C1=C\CCC2C(/C=C(\C)CC1)OC(=O)C2CN1CCCCC1 (stereo unspecified)	?	i	21µM*	?	10µM*	?
COc1ccccc1NC(=O)c1ccc(NC(=O)CSc2nnnn2C)cc1	-20%	?	-23%	i	?	-91%
CCN(CC)c1nc(-c2ccc(C(C)(C)C)cc2)nc2ccccc12	nt	?	nt	i	23µM*	?
O=C(NCCC1=CCCCC1)c1ccc2c(=O)n3c(nc2c1)CCCCC3	1%	i	-10%	?	?	?
COCCCN=C1NN=C(c2cc(C)n(Cc3ccco3)c2C)CS1	1.6µM*	?	1.6µM*	?	0.65µM*	0.029µM*
